Laboratory results reported in PubChem BioAssay (EPA / NIEHS).
Where “and” joins values, the source holds several entries; their conditions need not be identical. Identical values can stand only once. Records with an inconclusive call do not appear. Some structures have more than one record in an assay (separate samples or runs), and their calls can disagree. Calls of active or inactive are those of the source. Rule for the calls, unless noted: active = hit-call score of the fitted dose curve at least 0.9, where 1 is the maximum; inconclusive = response in the unintended direction; inactive = score below 0.9.

Tests used:
[1] = read-out: UDP glucuronosyltransferase (UGT1A6), UGT1A6 (gene 54578); assay: LTEA_HepaRG_UGT1A6: Life Technologies and Expression Analysis (LTEA) Assay for UDP glucuronosyltransferase (UGT1A6) using HepaRG (AID 2283539; active = hit-call score of the fitted dose curve at least 0.9, where 1 is the maximum; inactive = score below 0.9); details: mRNA level, 48 h; actives raise or lower the signal
Outline: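 Endpoint is UGT1A6 transcript induction or loss in a human liver cell line, quantified by TaqMan qRT-PCR 48 h after dosing. Concentrations ran from 100 uM downward in half-log steps in 0.5% DMSO; activity was fitted in both directions versus vehicle.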

[2] = read-out: X-box binding protein 1 (XBP1), XBP1 (gene 7494); assay: LTEA_HepaRG_XBP1: Life Technologies and Expression Analysis (LTEA) Assay for X-box binding protein 1 (XBP1) using HepaRG (AID 2283540; active = hit-call score of the fitted dose curve at least 0.9, where 1 is the maximum; inactive = score below 0.9); details: mRNA level, 48 h; actives raise or lower the signal
Outline: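 Human HepaRG monolayers receive test chemical for 48 h across an eight-point half-log series starting at 100 uM. XBP1 mRNA gain or loss is scored against DMSO by qRT-PCR.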

[3] = LTEA_HepaRG_LDH_cytotoxicity: Cytotoxicity Assessment in the Life Technologies and Expression Analysis (LTEA) Assay (AID 2283563);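 for AC50: LDH activity released into spent culture medium as a marker of cell death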
Outline: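 Human HepaRG hepatic cells are treated with test chemicals for 48 h at up to 100 uM in 0.5% DMSO. Cytotoxicity is scored from medium LDH against the vehicle control.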

[4] = ATG_XTT_Cytotoxicity: Cytotoxicity Assessment in the Attagene TRANS-FACTORIAL HepG2 Assay (AID 2283584)
Outline: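 Transfect HepG2 with GAL4-UAS reporter units, dose compound, incubate 24 h, then measure viable cell number by XTT. Fit concentration response against DMSO baseline.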

[5] = TOX21_p53_BLA_p2_viability: Viability Assessment in the Tox21 HCT-116 p53 Agonism Beta-lactamase Assay, Phase 2 (AID 2283591);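 note: actives lower the ATP signal meaning cytotoxicity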
Outline: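 HCT116 p53-bla cells, 4000/well, dosed after 5 h plating (217-fold dilution of DMSO stocks) and incubated 16 h at 37C. Viability taken as cellular ATP by CellTiter-Glo luminescence after 30 min RT; signal loss marks cytotoxicity.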

[6] = biological target: Cellular tumor antigen p53 (Homo sapiens) (UniProt P04637); assay: TOX21_p53_BLA_p2_ratio: Tox21 HCT-116 p53 Agonism Beta-lactamase Assay, Ratio, Phase 2 (AID 2283592)
Outline: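 An inducible beta-lactamase reporter in HCT116 cells signals p53 pathway activation. After 16 h chemical exposure at 37C, cells load CCF4-AM substrate for 2 h at room temperature; activity is the cleaved/uncleaved emission ratio relative to DMSO.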

[7] = TOX21_p53_BLA_p3_viability: Viability Assessment in the Tox21 HCT-116 p53 Agonism Beta-lactamase Assay, Phase 3 (AID 2283593);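 note: cells exposed to compound for 16 h before reading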
Outline: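 HCT116 cells, 4000/well, dosed 5 h after plating by pin transfer (217-fold dilution from DMSO stock) and incubated 16 h at 37C, 5% CO2. Viability read as ATP luminescence with CellTiter-Glo after 30 min at room temperature.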

[8] = biological target: Cellular tumor antigen p53 (Homo sapiens) (UniProt P04637); assay: TOX21_p53_BLA_p3_ratio: Tox21 HCT-116 p53 Agonism Beta-lactamase Assay, Ratio, Phase 3 (AID 2283596)
Outline: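 HCT116 p53-bla cells (4000/well) given compound in DMSO (217-fold dilution) after 5 h, incubated 16 h at 37C. CCF4-AM substrate 2 h at room temperature; 460/530 nm emission ratio, gain fitted against DMSO.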

[9] = TOX21_p53_BLA_p4_viability: Viability Assessment in the Tox21 HCT-116 p53 Agonism Beta-lactamase Assay, Phase 4 (AID 2283597);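 note: hits lower the luminescence signal meaning cytotoxicity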
Outline: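 Compound exposure of HCT116 cells lasts 16 h at 37C, 5% CO2, with DMSO stocks diluted 217-fold. Cellular ATP is then quantified by CellTiter-Glo luminescence after 30 min at room temperature.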

[10] = biological target: Cellular tumor antigen p53 (Homo sapiens) (UniProt P04637); assay: TOX21_p53_BLA_p5_ratio: Tox21 HCT-116 p53 Agonism Beta-lactamase Assay, Ratio, Phase 5 (AID 2283599)
Outline: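 HCT-116 p53-bla cells (4000/well) plated 5 h, dosed with compound (217-fold DMSO dilution) for 16 h at 37 C; CCF4-AM substrate 2 h at room temperature. Activity is the 460/530 nm emission ratio (405 nm excitation), fitted in gain-of-signal direction versus DMSO.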

Measured: AC50

Chain of Cellular tumor antigen p53 (Homo sapiens) (P04637 whole entry, looked up): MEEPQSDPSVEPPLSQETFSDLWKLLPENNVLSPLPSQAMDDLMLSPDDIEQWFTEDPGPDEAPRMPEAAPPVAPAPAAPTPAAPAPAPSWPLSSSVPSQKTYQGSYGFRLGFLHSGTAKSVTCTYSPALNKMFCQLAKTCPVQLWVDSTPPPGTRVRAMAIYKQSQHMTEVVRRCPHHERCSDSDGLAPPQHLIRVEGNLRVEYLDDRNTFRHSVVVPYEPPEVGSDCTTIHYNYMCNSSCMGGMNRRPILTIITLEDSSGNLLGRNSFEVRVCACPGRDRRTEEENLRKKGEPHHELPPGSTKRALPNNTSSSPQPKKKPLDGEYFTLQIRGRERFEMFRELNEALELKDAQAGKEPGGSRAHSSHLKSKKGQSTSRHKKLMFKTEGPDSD

Oc1ccccc1-c1ccccc1
inactive: all assays above

CO/C=C(/C(=O)OC)c1ccccc1Oc1cc(Oc2ccccc2C#N)ncn1
active: [1] 78.4 µM and 80.9 µM and 86.7 µM | [3] 74.8 µM and 77.6 µM and 80.7 µM
inactive: all other assays above

C=CC1(C)OC(=O)N(c2cc(Cl)cc(Cl)c2)C1=O (stereo not given)
not listed: [7]
inactive: all other assays above

C#CCOS(=O)OC1CCCCC1Oc1ccc(C(C)(C)C)cc1 (stereo not given)
active: [1] 26.4 µM | [3] 29.3 µM | [6] 2.65 µM and 1.54 µM | [8] 2.53 µM | [9] 70.4 µM
inactive: [2] | [4] | [5] | [7] | [8] | [9] | [10]

COc1nc(NC(C)C)nc(NC(C)C)n1
not listed: [5] | [7] | [9]
inactive: all other assays above

C=CCC1=C(C)C(OC(=O)C2C(C=C(C)C)C2(C)C)CC1=O (stereo not given)
active: [7] 65.3 µM
inactive: all other assays above

COC(=O)N(OC)c1ccccc1COc1ccn(-c2ccc(Cl)cc2)n1
active: [1] 73.3 µM | [3] 71.5 µM | [6] 1.09 µM | [8] 1.51 µM | [10] 1.9 µM
inactive: [2] | [4] | [5] | [7] | [9]

CN(C)C(=S)SSC(=S)N(C)C
active: [6] 33 µM | [8] 29.3 µM | [10] 77 µM
inactive: [1] | [2] | [3] | [5] | [6] | [7] | [8] | [9] | [10]

CCOP(=S)(OCC)SCn1c(=O)oc2cc(Cl)ccc21
not listed: [5] | [7]
inactive: all other assays above

COP(=S)(OC)Oc1nc(Cl)c(Cl)cc1Cl
not listed: [8] | [9]
inactive: all other assays above

CCCCOC(=O)c1ccccc1C(=O)OCCCC
not listed: [5] | [9]
inactive: all other assays above

CC(C)Oc1cc(-n2nc(C(C)(C)C)oc2=O)c(Cl)cc1Cl
inactive: [2] | [4] | [5] | [6] | [7] | [8] | [9] | [10]
active: [1] 76.5 µM | [3] 84.6 µM | [9] 27.7 µM

CNC(=S)S
inactive: all assays above

CCCCC(CC)COC(=O)c1ccccc1C(=O)OCC(CC)CCCC (stereo not given)
inactive: all assays above

Cc1cc(Cl)ccc1OCC(=O)O
inactive: all assays above

CCNc1nc(Cl)nc(NC(C)C)n1
inactive: [1] | [2] | [3] | [4] | [6]

OC(c1ccc(Cl)cc1)(c1cncnc1)c1ccccc1Cl (stereo not given)
active: [1] 74.1 µM | [3] 70.1 µM | [6] 81.5 µM
inactive: [2] | [4] | [5] | [6] | [7] | [8] | [9] | [10]

CCCCNC(=O)OCC#CI
inactive: [1] | [3] | [4] | [5] | [6] | [7] | [9] | [10]
active: [2] 50 µM | [6] 67 µM | [8] 59.5 µM and 78 µM | [9] 35.9 µM | [10] 78.1 µM

COc1ccc(C(c2ccc(OC)cc2)C(Cl)(Cl)Cl)cc1
active: [1] 79.2 µM | [3] 83.4 µM
inactive: all other assays above

CCCC1COC(Cn2cncn2)(c2ccc(Cl)cc2Cl)O1 (stereo not given)
active: [1] 59.5 µM | [3] 32 µM
inactive: all other assays above

CNC(=O)ON=CC(C)(C)SC
inactive: all assays above

CC(C)(C)c1ccc(CSc2cnn(C(C)(C)C)c(=O)c2Cl)cc1
active: [1] 18.8 µM | [2] 2.71 µM | [3] 3.02 µM | [6] 0.0143 µM
inactive: [4] | [5] | [8] | [10]

N#Cc1nn(-c2c(Cl)cc(C(F)(F)F)cc2Cl)c(N)c1S(=O)C(F)(F)F (stereo not given)
active: [1] 44.8 µM | [2] 68.6 µM | [3] 34.2 µM
inactive: all other assays above

COc1cnc(OC)n2nc(NS(=O)(=O)c3c(OCC(F)F)cccc3C(F)(F)F)nc12
not listed: [9] | [10]
inactive: all other assays above
